Screen size: about 1,300 compounds; about 980 (75%) were called active. Roughly 4% stayed inconclusive and do not appear here. This is one part of the list.

The experiment deals with Sulfhydryl oxidase 1 (Homo sapiens) (UniProt O00391). The experiment is described as follows: inhibition of human sulfhydryl oxidase QSOX1 – biochemical, HyperBlu H2O2 luminescence, HTS, primary screen (AID 1347420). Note: values above 100% were filed as inconclusive. The conditions noted are these: recombinant QSOX1, HyperBlu H2O2 luminescence, at 12.5 µM, stronger effect = higher value; active = any value above zero unless noted.
Sequence of Sulfhydryl oxidase 1 (Homo sapiens) (O00391 whole entry, looked up): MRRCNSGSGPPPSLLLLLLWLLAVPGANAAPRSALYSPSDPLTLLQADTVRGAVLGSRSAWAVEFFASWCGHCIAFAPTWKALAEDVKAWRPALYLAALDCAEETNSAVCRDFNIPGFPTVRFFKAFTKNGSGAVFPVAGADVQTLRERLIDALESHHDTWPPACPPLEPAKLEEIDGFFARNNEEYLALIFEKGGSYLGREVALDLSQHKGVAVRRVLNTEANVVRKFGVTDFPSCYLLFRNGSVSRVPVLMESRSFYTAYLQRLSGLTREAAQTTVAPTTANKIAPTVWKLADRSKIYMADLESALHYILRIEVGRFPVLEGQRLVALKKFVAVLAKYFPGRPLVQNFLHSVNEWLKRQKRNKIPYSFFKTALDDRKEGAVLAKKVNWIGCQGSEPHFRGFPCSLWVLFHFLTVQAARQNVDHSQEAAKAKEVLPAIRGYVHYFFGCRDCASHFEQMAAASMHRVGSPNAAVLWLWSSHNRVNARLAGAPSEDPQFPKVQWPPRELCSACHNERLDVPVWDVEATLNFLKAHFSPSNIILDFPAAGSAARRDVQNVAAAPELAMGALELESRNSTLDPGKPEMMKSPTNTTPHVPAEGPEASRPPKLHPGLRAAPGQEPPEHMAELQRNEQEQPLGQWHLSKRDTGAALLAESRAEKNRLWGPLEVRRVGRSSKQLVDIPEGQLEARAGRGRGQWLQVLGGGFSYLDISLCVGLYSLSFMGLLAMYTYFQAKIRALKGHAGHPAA
Usually inhibition stands for the change of the read-out against control, counted positive when it falls. For `O=C(CCCN1CCC2(CC1)C(=O)NCN2c1ccccc1)c1ccc(F)cc1`, the inhibition was 7.6% [setting not given] (active).

As for `COc1ccc2c(c1O)-c1cccc3c1[C@@H](C2)N(C)CC3`, the inhibition was 39% (active).

Take `NC(CCP(=O)(O)O)C(=O)O` (stereo not drawn): the inhibition was 12.3% (active).

For the molecule `CN1C[C@H](CNC(=O)OCc2ccccc2)C[C@@H]2c3cccc4c3c(cn4C)C[C@H]21`, the inhibition is 6.1% [setting not given] (active).

With `c1ccc2c(N3CCNCC3)cccc2c1`, the inhibition was 3% (active).

With `CNCCc1ccc(O)c(O)c1`, the inhibition was 50.2% (active).

`CN(C(=O)Cc1ccc(Cl)c(Cl)c1)C(CN1CCCC1)c1cccc(OCC(=O)O)c1` (stereo not drawn): the inhibition was -2.6% (inactive).

In the case of `C=CCN1CC[C@]23c4c5ccc(O)c4O[C@@H]2/C(=N/N=C2\CC[C@@]4(O)C6Cc7ccc(O)c8c7[C@@]4(CCN6CC=C)[C@@H]2O8)CC[C@@]3(O)C1C5`, the inhibition was 29.2% (active).

As to `CC(N)[C@H](O)c1ccc(O)c(O)c1` (stereo partly drawn), the inhibition was 57.3% [setting not given] (active).

For the molecule `Cc1cc([C@@H]2CCCN2C)on1`, the inhibition was 9.3% (active).

On to `CC(=O)NCCc1c[nH]c2ccccc12`, for which the inhibition was 35.3% [setting not given] (active).

Take `Cc1ccc(S(=O)(=O)N[C@@H](CCCCN)C(=O)CCl)cc1`: the inhibition is 11.5% (active).

`O=C(N[C@H]1CN2CCC1CC2)c1ccc(Cl)cc1`: the inhibition was 8.6% (active).

Consider `COc1ccc(OC)c(C(O)C(C)N)c1` (stereo not drawn), for which the inhibition was 10.6% [setting not given] (active).

Take `NC1CCc2cc(O)c(O)cc2C1` (stereo not drawn): the inhibition is 60.4% (active).

For `CCCCc1ccc(C(=O)O)nc1`, the inhibition was 5.9% (active).

Turning to `NCCc1c[nH]c2ccc(O)cc12`, the inhibition was 80.8% (active).

Consider `CN1C2CCC1CC(OC(c1ccccc1)c1ccccc1N)C2` (stereo not drawn), for which the inhibition is 14.6% (active).

Take `COc1ccc2[nH]c3c(c2c1)CCNC3`: the inhibition was 40.5% (active).

For the molecule `O=C1CCCN1CC#CCN1CCCC1`, the inhibition was 12.7% [setting not given] (active).

As for `CC(O)(CS(=O)(=O)c1ccc(F)cc1)C(=O)Nc1ccc(C#N)c(C(F)(F)F)c1` (stereo not drawn), the inhibition is 13.7% [setting not given] (active).

As for `CCCCC/C=C\C/C=C\C/C=C\C/C=C\CCCC(=O)NCC(=O)O`, the inhibition is 3.4% (active).

On to `NC(CP(=O)(O)O)C(=O)O` (stereo not drawn), for which the inhibition is 2.2% (active).

`NC(Cn1oc(=O)[nH]c1=O)C(=O)O` (stereo not drawn): the inhibition is -10.8% (inactive).

On to `CC12NC(Cc3ccccc31)c1ccccc12` (stereo not drawn), for which the inhibition was 3.8% [setting not given] (active).

For `NC(CCCCCP(=O)(O)O)C(=O)O` (stereo not drawn), the inhibition is -4.7% (inactive).

Take `CC(=O)[C@H]1CCC2C3CC[C@H]4C[C@H](O)CC[C@]4(C)C3CC[C@@]21C` (stereo partly drawn): the inhibition is 4.6% [setting not given] (active).

For `CCCN(CCC)C1Cc2cc(OC)c(OC)cc2C1`, the inhibition was 3.2% (active).

On to `O=C1/C(=C/c2ccccc2)C[C@@]2(O)[C@H]3Cc4ccc(O)c5c4[C@@]2(CCN3CC2CC2)[C@H]1O5`, for which the inhibition is 32.8% [setting not given] (active).

Take `COc1ccc2c(c1)[C@@]13CCCC[C@H]1[C@@H](C2)NCC3`: the inhibition is -2.6% [setting not given] (inactive).

For the molecule `CC(=O)NBr`, the inhibition is 9.5% (active).

Regarding `C[C@@H]1O[C@@H](O[C@H]2C[C@@H](O)[C@]3(CO)[C@@H]4C(CC[C@]3(O)C2)[C@@]2(O)CC[C@H](C3COC(=O)C3)[C@@]2(C)C[C@H]4O)[C@H](O)[C@H](O)[C@H]1O` (stereo partly drawn), the inhibition was 24.8% (active).

For the molecule `C[C@H]1C2Cc3ccc(O)cc3C1(C)CCN2CC1CC1` (stereo partly drawn), the inhibition is 26.8% [setting not given] (active).

Regarding `CC(C)c1cccc(C(C)C)c1O`, the inhibition is 16.7% (active).

Regarding `O=c1[nH]c2ccccc2n1CCCN1CCC(n2c(=O)[nH]c3cc(Cl)ccc32)CC1`, the inhibition is 4.5% [setting not given] (active).

For the molecule `C#CCN[C@H](C)Cc1ccccc1`, the inhibition was 8.8% [setting not given] (active).

With `C=C(C)[C@H]1Cc2c(ccc3c2O[C@@H]2COc4cc(OC)c(OC)cc4[C@@H]2C3=O)O1`, the inhibition is -11.7% [setting not given] (inactive).

In the case of `NC(=O)COc1c(F)cc(SCCNS(=O)(=O)c2ccccc2)cc1F`, the inhibition is -12.8% (inactive).

As to `Oc1ccc2c3c1O[C@H]1c4[nH]c5c(c4C[C@@]4(O)[C@@H](C2)N(CC2CC2)CC[C@]314)C[C@@]1(O)[C@H]2Cc3ccc(O)c4c3[C@@]1(CCN2CC1CC1)[C@H]5O4`, the inhibition is 25.2% (active).

Take `CCCN(CCC)C1CCc2ccc(O)cc2C1` (stereo not drawn): the inhibition is 28.1% (active).

Consider `COc1ccc(C(CN(C)C)C2(O)CCCCC2)cc1` (stereo not drawn), for which the inhibition was 7.4% (active).

For the molecule `CCCCCCCCCCCCCC(=O)O[C@@H]1[C@@H](C)[C@@]2(O)[C@@H](C=C(CO)C[C@@]3(O)C(=O)C(C)=C[C@@H]23)C2C(C)(C)[C@@]21OC(C)=O` (stereo partly drawn), the inhibition was -11.5% (inactive).

In the case of `O=C1NCN(c2ccccc2)C12CCN(CC1COc3ccccc3O1)CC2` (stereo not drawn), the inhibition was 5.7% (active).

Consider `CC[C@@H](C(N)=O)N1CCCC1=O`, for which the inhibition was 12.2% [setting not given] (active).

As to `c1ccc(C2(c3ccccc3)CC2C2=NCCN2)cc1` (stereo not drawn), the inhibition is 6.4% (active).

With `CC(C)NC(C)Cc1ccc(I)cc1` (stereo not drawn), the inhibition was 19.1% [setting not given] (active).

With `C[C@H](N)Cc1cccc(C(F)(F)F)c1`, the inhibition is 4.9% [setting not given] (active).

With `O=C(O)c1cc[c]([Hg][Cl])cc1`, the inhibition was 1% (active).

`Nc1ccncc1`: the inhibition is 22.3% [setting not given] (active).

Consider `CN1CCC(c2c[nH]c3ccc(O)cc23)CC1`, for which the inhibition was 84% (active).

For the molecule `CNCCc1c[nH]c2ccc(O)cc12`, the inhibition is 55.9% [setting not given] (active).

In the case of `CN1CC[C@@]2(C)c3cc(O)ccc3N(C)C12` (stereo partly drawn), the inhibition is 52.2% (active).

Turning to `CCCN(CCC)CCc1ccc(O)c(O)c1`, the inhibition was 56.8% (active).

As for `Ic1ccccc1CNC1C2CCN(CC2)C1C(c1ccccc1)c1ccccc1` (stereo not drawn), the inhibition was 11% (active).

Take `CP(=O)(O)C1=CCNCC1`: the inhibition is -0.7% (inactive).

As for `Cc1cccc(C)c1NC1=NCCCS1`, the inhibition is 12.9% [setting not given] (active).

`O=c1[nH]oc2c1CCNC2`: the inhibition was 8.4% (active).

`CNCC(O)c1ccc(O)cc1` (stereo not drawn): the inhibition is 11.4% [setting not given] (active).

Take `C[C@H](Cc1ccc2c(c1)OC(C(=O)O)(C(=O)O)O2)NC[C@H](O)c1cccc(Cl)c1`: the inhibition was 13.4% (active).

As for `NCCc1ccc(O)cc1`, the inhibition is 14.4% [setting not given] (active).

`COc1cc(CC(C)N)c(OC)cc1I` (stereo not drawn): the inhibition was 7.8% [setting not given] (active).

With `Nc1ccc(CCN2CCN(c3cccc(C(F)(F)F)c3)CC2)cc1`, the inhibition was 27.1% (active).

Consider `NC(N)=Nc1ccc2[nH]c3c(c2c1)C[C@@]1(O)[C@H]2Cc4ccc(O)c5c4[C@@]1(CCN2CC1CC1)[C@H]3O5`, for which the inhibition is 18.5% [setting not given] (active).

As to `CO[C@H]1CC=C2CCN3CCC4=C(CC(=O)OC4)[C@]23C1`, the inhibition is 0.7% (active).

With `NC(=O)c1cc(N2CC2)c([N+](=O)[O-])cc1[N+](=O)[O-]`, the inhibition was 15.2% (active).

Consider `c1ccc(C2CC2)c(OCC2=NCCN2)c1`, for which the inhibition is 21.8% (active).

As to `CN1CC[C@@]2(C)c3cc(OC(=O)Nc4ccccc4)ccc3N(C)[C@@H]12`, the inhibition was 41.8% (active).

With `NC(C(=O)O)c1cc(=O)[nH]o1` (stereo not drawn), the inhibition was 4.7% (active).

With `CCCC(C)(COC(N)=O)COC(=O)NC(C)C` (stereo not drawn), the inhibition is -3.5% [setting not given] (inactive).

`c1ccc2sc(C3(N4CCCCC4)CCCCC3)cc2c1`: the inhibition was -3% (inactive).

Regarding `Clc1ccc(N2CC3CCC(C2)N3)nn1`, the inhibition was 25.6% (active).

`CC(CCc1ccccc1)NC(C)C(O)c1ccc(O)cc1` (stereo not drawn): the inhibition was 28.5% (active).

As for `C[C@]12CCC3C(CC[C@H]4C[C@H](O)CC[C@]34C)C1CC[C@@H]2C(=O)CO` (stereo partly drawn), the inhibition is 5.6% (active).

Turning to `Cc1nccc2c1[nH]c1ccccc12`, the inhibition is 8.6% [setting not given] (active).

In the case of `NC(Cc1cc(O)c(O)cc1O)C(=O)O` (stereo not drawn), the inhibition was 30.1% (active).

As for `C=CCN1CCC23c4c5ccc(O)c4O[C@H]2C(=O)CC[C@@]3(O)C1C5` (stereo partly drawn), the inhibition is 19.6% [setting not given] (active).

On to `C=CCN(C1=NCCN1)c1c(Cl)cccc1Cl`, for which the inhibition was 9.6% (active).

On to `NCCCP(=O)(O)O`, for which the inhibition is -9.2% (inactive).

Consider `C[C@]12Cc3cn4c(nc3C=C1CCC1C2CC[C@@]2(C)[C@H]1CC[C@@]2(O)C#N)nc1ccccc14` (stereo partly drawn), for which the inhibition was -42.5% (inactive).

Turning to `C/C=C(/C)C(=O)O[C@H]1C(C)=C2[C@H]([C@@H]1OC(=O)CCCCCCC)[C@@](C)(OC(C)=O)C[C@H](OC(=O)CCC)[C@@]1(O)[C@H]2OC(=O)[C@@]1(C)O`, the inhibition was -2.4% (inactive).

With `CCC1(c2ccc(N)cc2)CCC(=O)NC1=O` (stereo not drawn), the inhibition is 27.6% [setting not given] (active).

`O=C(O)CC[N+](=O)[O-]`: the inhibition was 12% [setting not given] (active).

With `CCCN1CCC[C@@H]2Cc3nc(N)ncc3C[C@H]21`, the inhibition is 14.3% (active).

In the case of `CCOC(=O)c1ncn2c1[C@@H]1CCCN1C(=O)c1cc(OC)ccc1-2`, the inhibition is 13.3% (active).

Take `CC[C@@H](CO)NC(=O)[C@@H]1C=C2c3cccc4[nH]cc(c34)C[C@H]2N(C)C1`: the inhibition was 24.7% [setting not given] (active).

`O=C(O)[C@@H]1CCN1`: the inhibition is 18.9% (active).

Take `Cc1sc2ccccc2c1CC1=NCCN1`: the inhibition is 9.6% (active).

In the case of `COc1ccc(C(=O)N2CCCC2=O)cc1`, the inhibition is 20.3% [setting not given] (active).

For `Clc1cnc(Oc2ccc(Oc3ncc(Cl)cc3Cl)cc2)c(Cl)c1`, the inhibition was 10.6% [setting not given] (active).

As for `CCCN(CCC)[C@H]1CCc2c(F)ccc(O)c2C1`, the inhibition was 17.9% (active).

Take `NNC(N)=O`: the inhibition was 13% (active).

Regarding `N[C@@]1(C(=O)O)CC[C@@H](C(=O)O)C1`, the inhibition was 12.2% (active).

For the molecule `NCCc1c[nH]c2ccccc12`, the inhibition was 1.9% [setting not given] (active).

These data come from PubChem BioAssay AID1347420 (Sanford-Burnham Center for Chemical Genomics, 2020).
